Test [1] has as its system Plasmodium falciparum Sir2 (PF13_0152, Sir2A). The test is described as follows: Plasmodium falciparum Sir2A binding compounds – biochemical, small-molecule microarray, 635 nm fluorescence, primary screen (AID 1098).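 Further: score merges spot fluorescence intensity with its signal-to-noise ratio.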 The settings on record: fluorescence 635 nm, higher = more signal.
A short description of test [2]: probe aDKK1 binding to arrayed compounds – biochemical, biotinylated probe, 635/667 nm fluorescence, primary screen (AID 1099).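 Further: score merges 667nm spot fluorescence with signal to noise across triplicate slides; reference of the scale not given here.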 The settings on record: small-molecule microarray, higher = more signal.
Test [3] in a line: probe aCHRDL2 binding to arrayed compounds – biochemical, biotinylated probe, 635/667 nm fluorescence, primary screen (AID 1100). To be noted: small-molecule microarray, higher = more signal.
A short description of test [4]: change in splice reporter luminescence, either direction, cell-based, HEK293, spliceosome inhibition project, primary screen (AID 1101).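 Further: HEK293 cells carrying a splicing-competent luciferase reporter gene; test concentration not given here.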 The settings on record: HEK293 splicing luciferase reporter, 24 h, higher = more signal, called active from +8 up or from −8 down. (In general: A reporter such as luciferase makes a cellular process visible.)
In test [5] the target is Fibroblast growth factor 10 (Homo sapiens) (UniProt O15520). The test is described as follows: compounds binding fibroblast growth factor 10 – biochemical, small-molecule microarray, 635 nm fluorescence, primary screen (AID 1102). To be noted: FGF10 binding, fluorescence 635 nm, higher = more signal.
Chain of Fibroblast growth factor 10 (Homo sapiens) (O15520 whole entry, looked up): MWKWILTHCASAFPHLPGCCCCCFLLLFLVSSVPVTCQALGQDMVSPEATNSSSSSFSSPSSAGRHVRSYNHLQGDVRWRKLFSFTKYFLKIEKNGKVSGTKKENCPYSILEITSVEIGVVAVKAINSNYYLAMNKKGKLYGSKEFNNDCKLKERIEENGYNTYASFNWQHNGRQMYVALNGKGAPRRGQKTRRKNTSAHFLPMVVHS
The test system of test [6] is glycogen synthase kinase-3 (GSK3A per assay name; protocol says GSK3B). The test is described as follows: compounds binding glycogen synthase kinase-3 – biochemical, small-molecule microarray, 635 nm fluorescence, GSK3A, primary screen (AID 1103). Further: the record names both GSK3A and GSK3B. The settings on record: fluorescence 635 nm, higher = more signal.
In test [7] the target is Epidermal growth factor receptor (Homo sapiens) (UniProt P00533). The test is described as follows: compounds binding epidermal growth factor receptor – biochemical, small-molecule microarray, 635 nm fluorescence, primary screen (AID 1104).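 Further: score merges 667 nm emission intensity with spot signal to noise over triplicate slides.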 The settings on record: EGFR binding, higher = more signal.
Chain of Epidermal growth factor receptor (Homo sapiens) (P00533 whole entry, looked up): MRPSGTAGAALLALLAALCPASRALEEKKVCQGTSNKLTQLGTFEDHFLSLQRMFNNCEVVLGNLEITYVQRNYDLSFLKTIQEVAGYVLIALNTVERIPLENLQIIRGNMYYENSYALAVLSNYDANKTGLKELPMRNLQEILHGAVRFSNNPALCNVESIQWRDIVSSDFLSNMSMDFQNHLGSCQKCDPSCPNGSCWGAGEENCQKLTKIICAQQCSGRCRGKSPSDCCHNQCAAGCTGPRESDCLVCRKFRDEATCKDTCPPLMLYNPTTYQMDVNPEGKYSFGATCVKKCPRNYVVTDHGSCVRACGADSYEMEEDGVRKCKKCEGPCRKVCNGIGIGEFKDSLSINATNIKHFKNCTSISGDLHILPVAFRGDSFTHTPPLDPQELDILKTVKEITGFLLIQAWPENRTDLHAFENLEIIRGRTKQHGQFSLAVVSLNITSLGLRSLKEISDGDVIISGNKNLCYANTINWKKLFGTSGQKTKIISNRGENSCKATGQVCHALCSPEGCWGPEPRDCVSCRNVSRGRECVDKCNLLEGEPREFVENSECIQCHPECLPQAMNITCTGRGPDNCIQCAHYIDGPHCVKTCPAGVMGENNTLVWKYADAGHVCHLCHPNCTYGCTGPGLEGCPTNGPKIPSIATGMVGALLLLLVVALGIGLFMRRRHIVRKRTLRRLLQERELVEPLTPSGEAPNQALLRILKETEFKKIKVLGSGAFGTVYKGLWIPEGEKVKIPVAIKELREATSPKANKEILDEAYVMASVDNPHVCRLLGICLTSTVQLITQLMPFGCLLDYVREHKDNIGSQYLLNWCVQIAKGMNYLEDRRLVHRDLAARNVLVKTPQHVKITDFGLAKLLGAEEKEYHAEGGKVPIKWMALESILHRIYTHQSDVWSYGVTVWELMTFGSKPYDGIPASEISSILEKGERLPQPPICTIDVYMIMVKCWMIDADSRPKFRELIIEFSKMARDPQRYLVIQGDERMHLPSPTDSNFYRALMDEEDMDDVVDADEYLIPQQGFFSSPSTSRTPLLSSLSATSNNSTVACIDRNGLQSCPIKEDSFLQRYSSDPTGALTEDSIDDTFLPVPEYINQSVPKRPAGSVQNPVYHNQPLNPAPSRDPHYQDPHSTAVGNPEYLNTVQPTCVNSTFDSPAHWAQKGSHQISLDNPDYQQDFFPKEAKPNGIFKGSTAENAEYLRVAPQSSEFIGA
In test [8] the target is Follistatin-related protein 3 (Homo sapiens) (UniProt O95633). The test is described as follows: compounds binding follistatin-related protein 3 – biochemical, small-molecule microarray, 635 nm fluorescence, primary screen (AID 1105).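 Further: score merges emission near 667 nm and signal to noise per printed spot across three slides.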 The settings on record: FSTL3 binding, higher = more signal.
Chain of Follistatin-related protein 3 (Homo sapiens) (O95633 whole entry, looked up): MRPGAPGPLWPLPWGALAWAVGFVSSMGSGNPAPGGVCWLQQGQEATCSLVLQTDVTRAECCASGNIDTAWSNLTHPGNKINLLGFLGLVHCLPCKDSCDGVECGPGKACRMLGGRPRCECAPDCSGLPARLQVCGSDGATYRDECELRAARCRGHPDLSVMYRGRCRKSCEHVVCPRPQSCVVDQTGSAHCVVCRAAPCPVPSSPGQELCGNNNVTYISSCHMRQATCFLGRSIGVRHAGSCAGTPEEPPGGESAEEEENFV
The target of test [9] is Dickkopf-related protein 1 (Homo sapiens) (UniProt O94907). The test is described as follows: small molecules binding DKK1 protein – biochemical, small-molecule microarray, 635 nm fluorescence scan, primary screen (AID 1106).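 Further: score merges emission near 667 nm with signal to noise over three replicate slides.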 To be noted: higher = more signal.
Chain of Dickkopf-related protein 1 (Homo sapiens) (O94907 whole entry, looked up): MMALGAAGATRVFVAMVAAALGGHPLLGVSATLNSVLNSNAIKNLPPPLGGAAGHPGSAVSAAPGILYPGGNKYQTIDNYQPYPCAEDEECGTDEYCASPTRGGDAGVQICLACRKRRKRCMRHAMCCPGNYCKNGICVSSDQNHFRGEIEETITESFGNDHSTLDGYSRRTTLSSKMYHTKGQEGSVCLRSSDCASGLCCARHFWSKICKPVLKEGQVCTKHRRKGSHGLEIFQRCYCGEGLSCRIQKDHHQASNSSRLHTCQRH
The subject of test [10] is Inhibin beta A chain (activin A). The test is described as follows: small molecules binding activin A – biochemical, small-molecule microarray, 635 nm fluorescence scan, primary screen (AID 1107).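 Further: mouse activin A protein probed at 4.33 µg/mL on printed slides; score merges bound-protein fluorescence near 667 nm with spot signal-to-noise.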 To be noted: INHBA, higher = more signal.

The source made the active and inactive calls.

For the compound `COc1cccc([C@H]2Oc3ccc(OC)cc3C(=NOC[C@@H](C)[C@H](OCc3ccccc3)C(C)C)[C@@H]2O)c1`, the composite z-score in test [1] is -0.0088; in test [2] it was 0.197; in test [3], 0.101; in test [5], 0.325; in test [6], 0.332; in test [7], -0.168. For the same compound, the composite z-score amounted to 0.242 in test [8], 0.304 in test [9] and 0.0185 in [10]. In addition, in test [4], the z-score was -0.171 (inactive).

Consider `CCOC(=O)[C@H](Cc1ccccc1)NC(=O)CCC1CC(OC(=O)NCc2ccc3c(c2)OCO3)CC2(CCCC(COC(=O)NCCc3ccccc3OC)O2)O1` (stereo not given in full), for which the composite z-score in test [1] is 0.604; in test [2], -0.0864; in [3], -0.465; in test [5], 0.977; in test [6], 1.23; in test [7], 0.539. Besides, the composite z-score in test [8] is 1.35; in test [9] it was 0.759; in [10] it was 0.0493. For the same compound, the z-score in test [4] was 0.222 (inactive).

Take `C#CCCCON=C1[C@H]2CCn3c(=O)n(C)c(=O)n3[C@H]2[C@H](O)[C@@H]2O[C@H]12`: the composite z-score was 0.325 in test [1]; -0.316 in test [2]; -0.548 in test [3]; 0.478 in test [5]; 0.832 in test [6]; 0.719 in [7]. Besides, the values for the composite z-score in test [8], in test [9] and in [10] were 0.938, 0.811 and 0.213, respectively. The z-score in [4] is 0.0589 (inactive).

In the case of `Cc1cc2c(nc1C)CCCCN2CC(C)ON=C1[C@H]2CCn3c(=O)n(-c4ccccc4)c(=O)n3[C@H]2[C@H](O)[C@@H]2O[C@H]12` (stereo not given in full), the composite z-score in test [1] is 0.606; in [2], 0.213; in test [3] it was -0.0869; in test [5], 1.11; in [6] it was 0.331; in [7], 0.302. In addition, the composite z-score stood at 1.05 in test [8], 0.7 in test [9] and 1.3 in test [10]. Further, the z-score in [4] is 0.718 (inactive).

As to `CCC=CCCC(OC(=O)c1ccc(Br)cc1)C1=CCCCC1=O` (stereo not given), the composite z-score in test [1] is 0.964; in [2], -0.305; in test [3], 0.457; in [5] it was 0.681; in test [6], 0.166; in test [7] it was 0.718. The composite z-score in test [8] was found to be 1.05; in [9] it was 0.592; in test [10], 1.55. Besides, in test [4], the z-score was 0.798 (inactive).

`C[C@H]1COC(=O)[C@@H]2CCCN2C(=O)[C@@H](C)COC(=O)[C@H](Cc2ccccc2)NC1=O`: the composite z-score in [1] was 0.878; in test [2] it was -0.275; in test [3], -0.647; in test [5] it was 0.338; in test [6] it was 0.727; in test [7], 0.911. Further, the composite z-score in test [8] was 0.511; in test [9], 0.374; in test [10], -0.372. The z-score in [4] is 0.282 (inactive).

`O=C1[C@H]2[C@H]3[C@H](O)[C@H](O)CC(=NOCc4ccccc4)[C@H]3CC[C@H]2C(=O)N1Cc1ccc2c(c1)OCO2`: the composite z-score is 0.297 in [1]; -0.208 in test [2]; -0.424 in [3]; 0.322 in test [5]; 0.238 in [6]; 0.338 in test [7]. Moreover, the values for the composite z-score in test [8], in [9] and in test [10] were 0.534, 0.582 and 0.157, respectively. For the same compound, in test [4], the z-score was 0.889 (inactive).

Take `C[C@@H]1C=CCC(=O)OC[C@H]2O[C@@H](C=C[C@@H]2O)[C@H](C)C=CCC(=O)OC1`: the composite z-score in [1] was 1.29; in [2], -0.594; in test [3], -1.55; in [5], 1.1; in test [6] it was 0.963; in test [7] it was 1.23. For the same compound, the composite z-score in test [8] was 1.59; in [9], 1.53; in [10] it was 1.91. For the same compound, in test [4], the z-score is -0.813 (inactive).

As to `CC(C)[C@@H](OCc1ccccc1)[C@H](C)C=NOC[C@@H](O)COCc1ccco1`, the composite z-score in test [1] was -0.887; in [2] it was -0.869; in test [3], -0.666; in [5], -0.557; in [6] it was -0.279; in [7], -1.11. For the same compound, the results for the composite z-score in test [8], in test [9] and in test [10] were -0.94, -1.62 and -3.73, respectively. In addition, the z-score in test [4] was -0.129 (inactive).

Regarding `COc1cc(O)c(C(=O)C=Cc2ccc3c(c2)OCO3)c(OC)c1`, the composite z-score in test [1] is 0.188; in test [2], -0.323; in [3], -0.379; in [5], 0.772; in test [6] it was -0.729; in test [7], -0.229. In addition, the values for the composite z-score in [8], in test [9] and in test [10] were -0.0642, 0.115 and 0.551, respectively. Further, the z-score in [4] is -0.00405 (inactive).

For `CCOC(=O)[C@H](Cc1ccccc1)NC(=O)CCC1CC(OC(=O)NCc2cccc3ccccc23)CC2(CCCC(COC(=O)NCCC(C)C)O2)O1` (stereo not given in full), the composite z-score in test [1] is 0.12; in [2] it was -0.295; in test [3], -0.206; in test [5], 0.143; in test [6], -0.448; in [7], -0.135. For the same compound, the composite z-score is 0.133 in [8], -0.096 in test [9] and 0.388 in test [10]. Also, in [4], the z-score is -1.74 (inactive).

`CCOC(=O)C1=NO[C@@]2(C=C(Br)C3(OCCCO3)[C@H]3O[C@H]32)C1`: the composite z-score in test [1] is 0.984; in test [2], -0.042; in [3] it was 0.521; in [5], 1.07; in [6], 0.827; in test [7], 1.13. Further, the composite z-score in test [8] was determined as 0.842; in test [9], 1.66; in test [10], 1.59. Further, in test [4], the z-score was 0.0671 (inactive).

For `O=C1C2=CC[C@H]3C(=O)N(c4cccc(Oc5ccccc5)c4)C(=O)[C@H]3[C@H]2[C@H](O)[C@@H]2O[C@H]12`, the composite z-score in test [1] is 0.237; in test [2], -0.372; in test [3], -0.37; in [5] it was 0.635; in test [6] it was 0.393; in [7], 0.299. Further, the composite z-score is 0.666 in test [8], 0.655 in test [9] and -0.0639 in test [10]. The z-score in test [4] was 14.7 (active).

`COc1cccc([C@H]2Oc3ccc(OC)cc3C(=NOC[C@@H](O)[C@H]3O[C@@H]4OC(C)(C)O[C@@H]4[C@H]3O)[C@@H]2O)c1`: the composite z-score in test [1] was 0.0732; in test [2] it was -0.389; in [3] it was -0.511; in test [5], 0.654; in test [6], 0.315; in test [7], 0.35. Further, the figures for the composite z-score in test [8], in test [9] and in test [10] were 0.492, 0.548 and -0.326, respectively. In addition, the z-score in test [4] is -0.106 (inactive).

Regarding `CCOC(=O)[C@H](CC(C)C)NC(=O)CCC1CC(OC(=O)NCCc2ccc(F)cc2)CC2(CCCC(COC(=O)NCC(c3ccccc3)c3ccccc3)O2)O1` (stereo not given in full), the composite z-score in test [1] was 1.1; in test [2] it was 0.096; in [3] it was -0.437; in test [5] it was 0.588; in [6], 0.873; in test [7] it was 0.319. In addition, the figures for the composite z-score in test [8], in [9] and in test [10] were 0.824, 0.697 and -0.0427, respectively. In test [4], the z-score is 0.0587 (inactive).

As for `O=C1C[C@@H](O)[C@@H](O)[C@@H]2[C@@H]3C(=O)N(c4cccc(Oc5ccccc5)c4)C(=O)[C@@H]3CC[C@H]12`, the composite z-score in test [1] is 0.326; in [2] it was -0.18; in test [3] it was -0.709; in [5], 0.595; in [6], 0.572; in test [7] it was 0.573. For the same compound, the composite z-score in test [8] is 0.814; in test [9] it was 0.846; in test [10] it was -0.173. Further, the z-score in [4] is 0.218 (inactive).

Take `CC(C)=CCCC(C)=CCON=C1C[C@@H](O)[C@@H](O)[C@@H]2[C@@H]3C(=O)N(C4CCCCC4)C(=O)[C@@H]3CC[C@@H]12`: the composite z-score is 0.511 in test [1]; -0.355 in test [2]; -0.858 in test [3]; 0.368 in test [5]; -0.345 in test [6]; 0.859 in [7]. For the same compound, the composite z-score in test [8] is 0.502; in test [9], 0.996; in test [10], 1.04. The z-score in test [4] was 0.956 (inactive).

(Values after PubChem BioAssay.)
